Experimental data taken from PubChem BioAssay AID1345085 (National Center for Advancing Translational Sciences (NCATS), 2018).
Inconclusive results are not listed. Values without a mark were called inactive. Calls of active or inactive are those of the source. Calls follow the shape of the dose curve; as a rule, active = well fitted cell-killing curve with a large enough effect; inconclusive = small, poorly fitted or top-dose-only effect, or effect the other way; inactive = no such curve, though single readings can be large or run the other way.

Tested on: C33A
Experiment: Confirmatory qHTS for gynecologic anti-cancer compounds from libraries of approved drugs and bioactive compounds; also: nearly all actives have a fitted effect of over 55% in size
Conditions: gynecologic cancer cell panel viability, ATPlite luminescence, 48 h; series mostly up to 57.6 µM; activity change, negative = viability loss: at the top concentration
In short: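 Seeding 1,000 cells per well preceded overnight (16 h) attachment, after which 48 h drug treatment across 57.5 uM–0.977 nM (11 points) was applied. Remaining cellular ATP, detected by ATPlite luminescence, defined IC50.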
% is scaled to controls: 0 for no effect and ±100 for the full control effect; potency is read from the fitted curve at half-maximal effect.

SMILES | activity change, negative = viability loss | Potency
C[C@@]1(C(=O)Nc2ccc(F)nc2)CCCN1c1nc(Nc2cc(C3CC3)[nH]n2)c2cccn2n1 | 13.7% | 
Fc1cc(-c2cccc3ncc(-c4cnn(C5CCNCC5)c4)nc23)cc(F)c1CN1CCOCC1 |  | 24.3 µM (active)
CN(C)C/C=C/C(=O)Nc1cc2c(Nc3ccc(F)c(Cl)c3)ncnc2cc1OC1CCOC1 (stereo not drawn) |  | 6.85 µM (active)
CO[C@@]12[C@H](COC(N)=O)C3=C(C(=O)C(C)=C(N)C3=O)N1C[C@@H]1N[C@@H]12 | -5.23% | 
Cc1ccccc1C(OCCN(C)C)c1ccccc1 (stereo not drawn) | 0.202% | 
CN(C)c1ccc2nc3ccc(=[N+](C)C)cc-3sc2c1 |  | 21.7 µM (active)
Cc1[nH]c2ccccc2c1CCNCc1ccc(/C=C/C(=O)NO)cc1 |  | 0.243 µM (active)
C#C[C@]1(O)CC[C@H]2[C@@H]3CCC4=CC(=O)CC[C@@H]4[C@H]3CC[C@@]21CC | -1.35% | 
Cc1cnc(CNC(=O)c2c(=O)c3ccc(N4CCCN(C)CC4)nc3n3c2sc2ccccc23)cn1 | -18.8% [at 10.7 µM] | 
C[C@]12CCC(=O)C=C1[C@@H]1C[C@@H]1[C@H]1[C@@H]3[C@@H]4C[C@@H]4[C@@]4(CCC(=O)O4)[C@@]3(C)CC[C@@H]12 | -12.5% | 
CN1C2CCC1CC(OC(=O)[C@H](CO)c1ccccc1)C2 (stereo partly drawn) | 1.35% | 
Cc1ccc(C(=O)Nc2ccc(CN3CCN(C)CC3)c(C(F)(F)F)c2)cc1C#Cc1cnc2[nH]ncc2c1 |  | 17.2 µM (active)
NC(=O)Nc1cc(-c2cccc(F)c2)sc1C(=O)NC1CCCNC1 (stereo not drawn) |  | 0.485 µM (active)
Cc1ccc(C(=O)Nc2ccc(Oc3cc4cnn(C)c4cc3-c3cn[nH]c3)c(F)c2)c(=O)n1-c1ccc(F)cc1 | -14.4% | 
O=C(NOCC1CC1)c1ccc(F)c(F)c1Nc1ccc(I)cc1Cl | -18.5% | 
C=CC(=O)Nc1cccc(Oc2nc(Nc3ccc(N4CCN(C)CC4)cc3)ncc2Cl)c1 |  | 24.3 µM (active)
O=C1N(c2ccccc2)c2ccccc2C1(Cc1ccncc1)Cc1ccncc1 | 6.9% | 

SMILES | activity change, negative = viability loss | Potency
C[C@]12CCC(=O)C=C1CC[C@@H]1[C@@H]2[C@@H](O)C[C@@]2(C)[C@H]1CC[C@]2(O)C(=O)CO | 0.835% | 
COc1cc(Nc2ncc3c(n2)-c2ccc(Cl)cc2C(c2c(F)cccc2OC)=NC3)ccc1C(=O)O | -3.21% | 
O=C(/C=C/c1cccc(S(=O)(=O)Nc2ccccc2)c1)NO |  | 2.98 µM (active)
Cn1cnc2c(F)c(Nc3ccc(Br)cc3F)c(C(=O)NOCCO)cc21 | -21.1% | 
CN(C)/N=N/c1nc[nH]c1C(N)=O | 0.0357% | 
COc1cccc2c1C(=O)c1c(O)c3c(c(O)c1C2=O)C[C@@](O)(C(=O)CO)C[C@@H]3O[C@H]1C[C@H](N)[C@H](O[C@@H]2CCCCO2)[C@H](C)O1 |  | 2.43 µM (active)
COc1ccccc1N1CCN(CC(O)COc2cccc3ccccc23)CC1 (stereo not drawn) | -21.7% | 
C[C@@H](Oc1cc(-c2cnn(C3CCNCC3)c2)cnc1N)c1c(Cl)ccc(F)c1Cl |  | 24.3 µM (active)
COCCOc1nc(-c2ccc(Cl)c(Cl)c2)n(-c2ccc(NC(=O)CCl)cc2)n1 |  | 4.32 µM (active)
CCN(CC)CCCC(C)Nc1ccnc2cc(Cl)ccc12 (stereo not drawn) | 7.04% [at 19.5 µM] | 
Cc1cc(Nc2cc(N3CCN(C)CC3)nc(/C=C/c3ccccc3)n2)n[nH]1 |  | 21.7 µM (active)
NS(=O)(=O)OC[C@@H]1C[C@@H](n2ccc3c(N[C@H]4CCc5ccccc54)ncnc32)C[C@@H]1O |  | 4.85 µM (active)
Cc1cnc(Nc2cccc(CN3CCOCC3)c2)nc1Nc1cccc(S(=O)(=O)NC(C)(C)C)c1 |  | 24.3 µM (active)
NC(=O)c1cnc(-c2ccc(C3(N)CCC3)cc2)c(-c2ccccc2)c1 |  | 19.3 µM (active)
Cc1cncc2cccc(S(=O)(=O)N3CCCN(C(=O)CN)C[C@@H]3C)c12 | 8.41% | 
O=C(NCC(O)CO)c1ccncc1Nc1ccc(I)cc1F (stereo not drawn) | -24% | 
